Here are results for nine compounds from PubChem BioAssay (EPA / NIEHS).

“And” between values parts separate entries of the source, which are not always exact repeats. Identical values can stand only once. Records with an inconclusive call do not appear. Where a structure was tested more than once in an assay, its records may differ in their call. The source made the active and inactive calls. How the source made its calls, unless noted: active means hit-call score of the fitted dose curve at least 0.9, where 1 is the maximum; inactive means score below 0.9.

Assay [1] in a line: CCTE_Harrill_HTTr_Viability_MCF7: CCTE's 6-hour Cell Viability Assessment for the High-Throughput Transcriptomics (HTTr) Platform, in MCF-7 cells cultured in DMEM + 10% fetal bovine serum, Harrill Lab (AID 2284010). The essentials: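 Read-out is propidium iodide gain of signal by high-content imaging, reflecting membrane integrity loss. Measurements are taken 6 h after dosing, eight concentrations per chemical, with DMSO serving as baseline for bidirectional curve fitting.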

A short description of assay [2]: CCTE_Harrill_HTTr_Apoptosis_MCF7: CCTE's 6-hour Apoptosis Assessment for the High-Throughput Transcriptomics (HTTr) Platform, in MCF-7 cells cultured in DMEM + 10% fetal bovine serum, Harrill Lab (AID 2284011). The essentials: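 High-content imaging of CellEvent Caspase 3/7 Green signal follows a six-hour exposure, with eight concentrations per chemical. MCF-7 cells grown in DMEM plus 10% fetal bovine serum; activity fitted in both directions against DMSO.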

The nature of assay [3]: CCTE_Harrill_HTTr_CellCount_MCF7: CCTE's Cell Proliferation Assessment for the High-Throughput Transcriptomics (HTTr) Platform, Harrill Lab (AID 2284012; active means hit-call score of the fitted dose curve at least 0.9, where 1 is the maximum;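 further: cells exposed to compound for six hours; intended direction is loss of nuclei count meaning fewer cells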). The method in brief:
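Cell count served as viability reporter: loss of Hoechst-stained nuclei, counted by high content imaging, marks decreased growth or survival. Exposure was 6 h in MCF-7 cells across eight concentrations, with DMSO as baseline.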

A short description of assay [4]: CCTE_Shafer_MEA_dev_firing_rate_mean: CCTE's Neural Network Formation Assay for Mean Firing Rate, Shafer Lab (AID 2284031).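 On AC50: curve fitted for loss of firing so AC50 reflects decreased mean firing rate.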 The essentials:
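Steps: seed rat cortical cells (1.5 x 10^5/well) with laminin on PEI-coated MEA; dose day 0; record DIV 5/7/9/12, full media and compound exchange after DIV 5 and 9 recordings; compute well-mean firing rate AUC.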

Assay [5] can be described thus: CCTE_Shafer_MEA_dev_per_burst_spike_percent: CCTE's Neural Network Formation Assay for Percent of Spikes in a Burst, Shafer Lab (AID 2284032).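 On AC50: fitted as a decrease in burst spike percentage below DMSO baseline.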 The method in brief:
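Value is trapezoidal AUC over recordings on days 5, 7, 9 and 12 of the well-mean fraction of spikes falling in single-electrode bursts; rat cortical cultures exposed continuously from plating, treatment renewed DIV 5 and 9, fitted downward against DMSO.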

A short description of assay [6]: CCTE_Deisenroth_AIME_384WELL_CTox_Active: Cytotoxicity Assessment (CTOX) in CCTE's 384-well Estrogen Receptor Transactivation Assay with AIME metabolic competence (metabolism positive), Deisenroth Lab (AID 2284037; active means hit-call score of the fitted dose curve at least 0.9, where 1 is the maximum;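 further: chemicals first conditioned 2 h by alginate-bound induced rat liver S9 before cells; activity means signal loss indicating cell death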). The essentials: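 Cytotoxicity in VM7Luc4E2 breast cells, 24 hour, measured as protease-substrate fluorescence loss, after 2-hour metabolic conditioning with induced rat hepatic S9 in alginate microspheres. Concentrations 0.002 - 200 uM, 10 points, bidirectional fitting.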

The nature of assay [7]: CCTE_Shafer_MEA_acute_burst_number: CCTE's Neural Acute Assay for Single-Electrode Bursts, Shafer Lab (AID 2284013). The method in brief: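 Primary rat cortical neurons on 16-electrode MEA wells, DIV 13 or 15, exposed to compound (0.03-40 uM; ≥3 wells); 40-min recordings at 37 C before and after treatment. Burst count expressed as percent change from baseline, DMSO as negative control.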

Assay [8] can be described thus: CCTE_Shafer_MEA_acute_burst_duration_mean: CCTE's Neural Acute Assay for Mean Burst Duration, Shafer Lab (AID 2284014).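 Further: hits are decreases in mean burst duration relative to DMSO controls.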 The method in brief:
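Mean burst duration was compared between a 40 min baseline and a 40 min recording in the presence of compound (0.03-40 uM, 37 C), giving percent change per well. Cultures were rat cortical neurons at DIV 13 or 15; wells needed ≥10 active electrodes.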

A short description of assay [9]: CCTE_Shafer_MEA_acute_interburst_interval_mean: CCTE's Neural Acute Assay for Mean Interburst Interval, Shafer Lab (AID 2284016).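 Further: percent change of mean interburst interval versus each well's own pre-dose baseline; curves fitted for decrease in interburst interval relative to DMSO.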 The essentials:
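MEA recording of spontaneous network bursting in primary rat cortical cultures; mean interburst interval was compared before and after a 40-min compound exposure (0.03-40 uM) and expressed as percent change, relative to DMSO.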

A short description of assay [10]: CCTE_Shafer_MEA_acute_burst_percentage_mean: CCTE's Neural Acute Assay for Percentage of Spikes in a Burst, Shafer Lab (AID 2284017).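 On AC50: curve fitted for loss of signal so potency reflects decreased burst percentage.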 The method in brief:
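Compounds were tested at 0.03-40 uM on primary rat cortical neuron networks grown over microelectrodes, with at least three wells per compound. Spontaneous firing was recorded for 40 min before and 40 min after dosing, and the change in burst percentage was computed per well.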

A short description of assay [11]: CCTE_Shafer_MEA_acute_burst_percentage_std: CCTE's Neural Acute Assay for Standard Deviation of Burst Percentage, Shafer Lab (AID 2284018).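 Further: fitted in the negative direction so actives lower burst percentage SD.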 The method in brief: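 Value is percent change from baseline in the across-electrode SD of spikes-in-bursts percentage, wells with >/= 10 active electrodes. Acute 40-min exposure to 0.03-40 uM on DIV 13 or 15 rat cortical cultures, recorded at 37 C after 40-min baseline.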

Assay [12] is described as follows: CCTE_Shafer_MEA_acute_per_network_burst_spike_number_mean: CCTE's Neural Acute Assay for Average Number of Spikes in a Network Burst, Shafer Lab (AID 2284019). The essentials: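 Percent change from baseline in mean spikes per network burst, spikes detected at 8x rms noise. Each compound at 0.03-40 uM in at least three wells of rat cortical cultures, recorded 40 min before and 40 min during exposure.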

Assay [13] in a line: CCTE_Shafer_MEA_acute_per_network_burst_spike_number_std: CCTE's Neural Acute Assay for Standard Deviation of Number of Spikes in a Network Burst, Shafer Lab (AID 2284020).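 Further: fitted for decrease in spike-number SD versus DMSO so actives lower it.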 The method in brief: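 Endpoint: percent change from 40 min baseline in standard deviation of spikes per network burst, after 40 min compound exposure (0.03-40 uM, 37 C). Cortical rat neurons on MEA at DIV 13 or 15; spikes detected at 8x rms noise, 300-5000 Hz band-pass.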

A short description of assay [14]: CCTE_Shafer_MEA_acute_per_network_burst_electrodes_number_mean: CCTE's Neural Acute Assay for Mean Number of Electrodes in a Network Burst, Shafer Lab (AID 2284021).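 Further: curves fitted for decreases only so hits reduce electrodes per burst.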 The essentials: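 Percent change from baseline was computed as mean electrode count per network burst, comparing 40 min recordings before and during compound (0.03-40 uM) exposure. Cultures were rat cortical neurons at DIV 13 or 15, recorded on MEAs at 37 C with an adaptive 8x rms threshold.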

The nature of assay [15]: CCTE_Shafer_MEA_acute_network_burst_percentage: CCTE's Neural Acute Assay for Percentage of Network Bursts, Shafer Lab (AID 2284022).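 Further: curves fitted for loss so actives lower network burst percentage.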 The essentials: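 Network burst percentage (spikes in network bursts divided by total spikes) recorded at 37 C over 40 min baseline and 40 min after compound, 0.03-40 uM, in rat cortical cultures at DIV 13 or 15. Analysed as percent change from baseline versus DMSO.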

The nature of assay [16]: CCTE_Shafer_MEA_acute_cross_correlation_area: CCTE's Neural Acute Assay for Area of Cross Correlation, Shafer Lab (AID 2284024).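 Further: area under pooled inter-electrode spike cross-correlation near zero lag as percent change from own baseline; curves fitted for loss of cross-correlation area so actives lower synchrony.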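 On outcome: rat primary cortical neuron networks on 48-well MEA at DIV 13 or 15 with 40 min exposure.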 The essentials:
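Percent change in well-wide cross-correlation area (window around zero lag) between 40 min baseline and 40 min post-compound recordings, 37 C; rat cortical cultures on MEA at DIV 13 or 15, dosed 0.03-40 uM, wells needing >/= 10 active electrodes.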

A short description of assay [17]: CCTE_Shafer_MEA_acute_cross_correlation_HWHM: CCTE's Neural Acute Assay for Cross Correlation at Half Width at Half Maximum, Shafer Lab (AID 2284026).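 Further: percent change per well from pre-dose baseline in spike cross-correlogram half width; hits are a decrease in cross-correlogram half width relative to DMSO.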 The essentials:
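Per-well percent change in cross-correlogram half width at half maximum, derived from 40-min recordings before and after compound (0.03-40 uM) at 37 C. Cultures were rat cortical neurons, DIV 13 or 15, with adaptive spike detection at 8x rms.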

Assay [18] in a line: CCTE_Shafer_MEA_acute_synchrony_index: CCTE's Neural Acute Assay for Synchrony, Shafer Lab (AID 2284027).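 Further: network synchrony index of spontaneous spiking in primary rat cortical neurons on MEAs; fitted for loss of signal so actives lower synchrony relative to DMSO.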 The essentials: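 Plates equilibrated 20 min at 37 C, baseline recorded 40 min, compound (0.03-40 uM) added, then 40 min more recorded. Cells: primary rat cortical neurons, DIV 13 or 15. Per-well synchrony index change analysed in negative direction against DMSO.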

Take `CCCSP(=O)(OCC)Oc1ccc(Br)cc1Cl` (centres undefined): the result in assay [1], in assay [2], in assay [3], in [4], in assay [5] and in [6] was inactive.
As for `CCOP(=S)(OCC)SCCSCC`, the outcome in assay [1], in assay [2], in assay [7], in [8], in assay [9] and in assay [10] was inactive. For the same compound, the outcome in assay [11], in assay [12], in [13], in assay [15], in [16] and in [18] was inactive. Besides, the compound was called inactive in [4] and in assay [5]. For the same compound, the AC50 was 2.98 µM (active) in assay [14] and 8.93 µM (active) in [17].
As to `CSC1=N[C@@](C)(c2ccccc2)C(=O)N1Nc1ccccc1`, the outcome in assay [1], in assay [2], in assay [7], in assay [8], in [9] and in assay [12] was inactive. In addition, the outcome in assay [13], in assay [14], in assay [15], in assay [16], in assay [4] and in [5] was inactive. The AC50 in assay [8] is 32 µM (active); in assay [10], 20 µM (active) and 24.4 µM (active); in assay [11] it was 37.7 µM (active) and 26.1 µM (active); in [13], 30.8 µM (active); in [15] it was 22.1 µM (active); in [17], 29.8 µM (active) and 18.1 µM (active). In [18], the AC50 is 20 µM (active) and 22.8 µM (active).
`CNC(=O)ON=C(SC)C(=O)N(C)C`: the outcome in assay [1], in assay [2], in assay [3], in assay [7], in assay [8] and in assay [9] was inactive. Also, the outcome in [10], in [11], in assay [12], in assay [13], in assay [14] and in assay [15] was inactive. Further, the call in assay [17] and in assay [18] was inactive.
Turning to `CC1(C(=O)Nc2ccc(O)c(Cl)c2Cl)CCCCC1`, the result in assay [1], in assay [2] and in assay [6] was inactive.
On to `CCOP(=S)(OCC)Oc1cc(C)nc(C(C)C)n1`, for which the result in assay [1], in [2], in assay [3], in assay [4] and in [5] was inactive. For the same compound, the AC50 in [4] and in assay [5] was 50 µM (active) each time.
Regarding `CCOP(=S)(OCC)OC(Cl)C(Cl)(Cl)Cl` (centres undefined), the outcome in [1], in [2] and in assay [3] was inactive. Also, the AC50 in assay [4] is 23.4 µM (active); in assay [5] it was 50 µM (active) and 19 µM (active).
On to `CON=C(C(=O)OC)c1ccccc1CON=C(C)c1cccc(C(F)(F)F)c1`, for which the result in assay [1], in assay [2], in assay [8], in assay [11] and in assay [12] was inactive. Besides, the AC50 in assay [7] is 0.191 µM (active); in assay [9] it was 4.19 µM (active); in assay [10], 1.12 µM (active); in [13], 0.59 µM (active); in assay [14], 13.5 µM (active); in [16] it was 0.162 µM (active). The AC50 is 0.278 µM (active) in assay [17]; 2.25 µM (active) in assay [18]; 639 nM (active) and 964 nM (active) in assay [4]; 1.11 µM (active) and 1.32 µM (active) in [5]; 19.8 µM (active) in assay [6].
Turning to `CCC(=NOC/C=C/Cl)C1=C(O)CC(C2CCOCC2)CC1=O` (centres undefined), the outcome in assay [1], in assay [2] and in assay [6] was inactive.
